Test results from PubChem BioAssay (NCI).
Several values for one entry are separate records, joined by “and”; a condition that tells them apart may be missing. Identical values can stand only once. Compounds without any hit were thinned out: in the full panel of roughly 79,000, 15% have a hit. More than one record can exist for a structure, and the calls need not agree. Activity calls are given as the source filed them. No stated cut-off is given here; in the data, active means growth inhibition above about 70%; inactive means the rest. Where a SMILES comes first, the peptide text is derived from it. The star is where a group is joined. Boc = CC(C)(C)OC(=O)*; Bn = c1ccc(C*)cc1

Experiments:
[1] = NCI Yeast Anticancer Drug Screen. Data for the rad50 strain (AID 155);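 further: 0% = growth of vehicle-only cultures of the same strain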; conditions: S. cerevisiae rad50 strain growth inhibition; at 50.0 µM; stronger effect = higher value
How it was run: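 Inhibition values express reduced yeast growth in compound-treated cultures relative to vehicle-treated controls.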

[2] = NCI Yeast Anticancer Drug Screen. Data for the mec2-1 strain (AID 157); conditions: S. cerevisiae mec2-1 strain, at 50.0 µM, stronger effect = higher value
How it was run: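 Using mec2-1 yeast: add compound, measure growth, express inhibition versus vehicle-treated cultures.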

[3] = NCI Yeast Anticancer Drug Screen. Data for the sgs1 mgt1 strain (AID 161);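 further: 0% = growth of cultures given vehicle only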; conditions: S. cerevisiae sgs1 mgt1 strain, at 50.0 µM, stronger effect = higher value
How it was run: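 Compounds are added to genetically altered yeast, and growth is compared with cultures given vehicle alone to give percent inhibition.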

[4] = NCI Yeast Anticancer Drug Screen. Data for the cln2 rad14 strain (AID 165);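 further: 0% = growth equal to vehicle treated cultures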; conditions: S. cerevisiae cln2 rad14 strain, at 50.0 µM, stronger effect = higher value
How it was run: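 Yeast strain cln2 rad14, bearing defects in cell cycle control and DNA repair, serves as the test system; values reflect growth inhibition compared with vehicle.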

[5] = NCI Yeast Anticancer Drug Screen. Data for the bub3 strain (AID 167); conditions: S. cerevisiae bub3 mutant strain, at 50.0 µM, stronger effect = higher value
How it was run: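 Steps: expose the mutant yeast strain to compound; grow alongside vehicle-treated cultures; measure growth; express inhibition against the vehicle cultures.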

[6] = NCI Yeast Anticancer Drug Screen. Data for the mlh1 rad18 strain (AID 175); conditions: S. cerevisiae mlh1 rad18 strain growth inhibition; at 50.0 µM; stronger effect = higher value
How it was run: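 Steps: expose repair-defective yeast to compound; measure growth; express inhibition against vehicle-treated controls.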

| SMILES | growth inhibition [1] | growth inhibition [2] | growth inhibition [3] | growth inhibition [4] | growth inhibition [5] | growth inhibition [6] |
| --- | --- | --- | --- | --- | --- | --- |
| O=[N+]([O-])C(CO)(CO)CO | -11.3% (inactive) and 11.1% (inactive) | -6.25% (inactive) and 1.95% (inactive) | -6% (inactive) and 6.85% (inactive) | -22.4% (inactive) and 3.45% (inactive) | -2.55% (inactive) and 2.6% (inactive) | -7.2% (inactive) and 2.65% (inactive) |
| Nc1ccc2nc[nH]c2c1 | -15.3% (inactive) and 18.9% (inactive) | -7.6% (inactive) and -4.65% (inactive) | -7.55% (inactive) and -18.6% (inactive) | 14.7% (inactive) and 16.6% (inactive) | 2.25% (inactive) and -1% (inactive) | -0.9% (inactive) and 14.3% (inactive) |
| COc1ccc2c(c1)-c1nn(CCCN(C)C)c3ccc([N+](=O)[O-])c(c13)N2 | 76.2% (active) and 67.2% (inactive) | 8% (inactive) and 12.3% (inactive) | 23.9% (inactive) and -28.4% (inactive) | 10.7% (inactive) and 20.6% (inactive) | 27.8% (inactive) and -60.1% (inactive) | 39.7% (inactive) and 28.5% (inactive) |
| O=C(O)c1cccc(S(=O)(=O)O)c1 | -22.6% (inactive) and -9.2% (inactive) | -40.5% (inactive) and -8.4% (inactive) | -1.2% (inactive) and -9.2% (inactive) | -14.1% (inactive) and 13% (inactive) | -2.05% (inactive) and 0% (inactive) | 0.4% (inactive) and 2.45% (inactive) |
| CC(CCC(=O)O)(c1ccc(O)cc1)c1ccc(O)cc1 | 10.4% (inactive) and -8.8% (inactive) | -0.85% (inactive) and -15.6% (inactive) | -12.8% (inactive) and -51.6% (inactive) | -44.4% (inactive) and -33.4% (inactive) | -2.7% (inactive) and -17.2% (inactive) | 22.8% (inactive) and -15.6% (inactive) |
| C/C(C=O)=C\c1ccc(N(C)C)cc1 | -36.5% (inactive) and 5% (inactive) | -21.8% (inactive) and 2.5% (inactive) | -20.6% (inactive) and -13.9% (inactive) | -44.8% (inactive) and 13.2% (inactive) | 16.5% (inactive) and 8.5% (inactive) | -4.45% (inactive) and 13.6% (inactive) |
| COC(=O)CCC1C(C)(C(C)=O)CCC2C1(C)CCC1(C)C3CC(C)(C)CCC3(C)CCC21C (configuration not stated) | 1.65% (inactive) and 1.05% (inactive) | 1.05% (inactive) and -5.35% (inactive) | -11.8% (inactive) and -15.2% (inactive) | -7.8% (inactive) and -3.65% (inactive) | -3.9% (inactive) and -2.15% (inactive) | 13.8% (inactive) and 4.4% (inactive) |
| CC(=O)OC1CCC2(C)C(CCC3(C)C2CCC2C4=CC(C)(C)CCC4(C)CCC23C)C1(C)C (configuration not stated) | 14.1% (inactive) and -0.45% (inactive) | 10% (inactive) and -9.7% (inactive) | -10.7% (inactive) and -1.75% (inactive) | 13.4% (inactive) and -3.6% (inactive) | 10.6% (inactive) and -4.15% (inactive) | 20.1% (inactive) and 7.15% (inactive) |
| Nc1cccc2cc(S(=O)(=O)O)ccc12 | 10.6% (inactive) and -6.9% (inactive) | 22.9% (inactive) and -9.85% (inactive) | -24.9% (inactive) and -1.25% (inactive) | -2.75% (inactive) and -50.2% (inactive) | -1.65% (inactive) and -11.9% (inactive) | -5.5% (inactive) and -35.7% (inactive) |
| OC1Cc2ccccc2CC1O (configuration not stated) | -20.1% (inactive) and -35.1% (inactive) | -41.4% (inactive) and -39.9% (inactive) | -36.5% (inactive) and -12.3% (inactive) | -19.6% (inactive) and -1.5% (inactive) | -26.1% (inactive) and -8.8% (inactive) | -5.8% (inactive) and -14.7% (inactive) |
| COC1OC(COC(=O)NCCCCC(=O)C(F)(F)C(F)(F)C(F)(F)C(F)(F)C(F)(F)C(F)(F)C(F)(F)F)C(O)C(O)C1O (configuration not stated) | -34.9% (inactive) and -29.9% (inactive) | -22.2% (inactive) and -30.1% (inactive) | -10% (inactive) and -11.4% (inactive) | -2.5% (inactive) and -8.2% (inactive) | -18.4% (inactive) and -26.4% (inactive) | -2.9% (inactive) and -3.6% (inactive) |
| CNC(=O)C(CC(C)C)NC(=O)C(C)NC(=O)C(Cc1ccc(OCc2ccccc2)cc1)NC(=O)C(COCc1ccccc1)NC(=O)OC(C)(C)C (configuration not stated) (Boc-S(Bn)Y(Bn)AL-NHMe; configuration not given here) | -7.2% (inactive) and -29.6% (inactive) | -17.5% (inactive) and -21.1% (inactive) | -20.1% (inactive) and -17% (inactive) | 17.1% (inactive) and 6.9% (inactive) | 25% (inactive) and -1.35% (inactive) | 1.1% (inactive) and -0.25% (inactive) |
| Nc1ccc(O)c2c1C(=O)c1c(O)ccc(N)c1C2=O | 59.8% (inactive) and 13.4% (inactive) | 11.4% (inactive) and -13.4% (inactive) | 16.4% (inactive) and -0.55% (inactive) | -16.1% (inactive) and -0.65% (inactive) | 43.2% (inactive) and 8.25% (inactive) | 42.1% (inactive) and 11.8% (inactive) |
| COC1C(O)C(O)C(O)C(O)C1O (configuration not stated) | 0.95% (inactive) and -11.2% (inactive) | -4.8% (inactive) and -13.4% (inactive) | -0.35% (inactive) and -18.1% (inactive) | 21.2% (inactive) and 9.9% (inactive) | -3.1% (inactive) and -31.4% (inactive) | -0.45% (inactive) and -15.6% (inactive) |
| O=C1CC(=P(c2ccccc2)(c2ccccc2)c2ccccc2)C(=O)N1c1ccccc1 | -24.2% (inactive) and 22.2% (inactive) | -15.6% (inactive) and -12% (inactive) | -7.95% (inactive) and 42.8% (inactive) | 5.05% (inactive) and 33.2% (inactive) | -9.45% (inactive) and 10.2% (inactive) | -12.8% (inactive) and 21.6% (inactive) |
| Oc1ccc(-c2ccc(O)cc2)cc1 | 36.2% (inactive) and -18.6% (inactive) | 2.45% (inactive) and -3.75% (inactive) | 7.4% (inactive) and -17.4% (inactive) | 19.9% (inactive) and -27.9% (inactive) | 11.9% (inactive) and 12.9% (inactive) | 13.8% (inactive) and 19.3% (inactive) |
| Cc1cc(=O)[nH]c2ccc(Cc3ccccc3)cc12 | -1.2% (inactive) and 28.1% (inactive) | 10.4% (inactive) and 5.75% (inactive) | -7.75% (inactive) and 17.6% (inactive) | -26.2% (inactive) and 6% (inactive) | -4.6% (inactive) and -2.65% (inactive) | 16.9% (inactive) and 21.9% (inactive) |
